Screens (PubChem BioAssay)
Only some compounds are listed: those with a hit (about 2.2% of all), similar ones and a draw of the others.
PvdQ acylase – blocks Pseudomonas aeruginosa PvdQ acylase activity. purified PvdQ acylase, fluorescence plate reader. inhibition, % at 10 µM. 340,000 compounds, 0.063% hits; in the data active means inhibition above about 30%, passing the limit was not always enough; inconclusive means no clear call, values can overlap the other calls
GASC-1 inh – human JMJD2C demethylase inhibition | AID 2099 | inhibition, % at 2.35 µM | GST-JMJD2C(1-420) H3K9me3 demethylation, DELFIA europium | 330,000 compounds, 0.069% hits | Q9H3R0;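 active means more than half of a compound's replicate wells show inhibition beyond 50%, single wells judged on their own value; inconclusive means some, but no more than half, of replicates pass 50% inhibition; inactive means no replicate passes 50% inhibition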;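 further: signal counts dimethyl H3K9 product captured on neutravidin plate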
Mot1-301 SUMO – blocks SUMOylation pathway, rescuing yeast Mot1-301 growth | S. cerevisiae Mot1-301 growth rescue, ATP luminescence, 38.5C; percent above DMSO median, 100 means doubled | growth rescue, % at 18.8 µM | 320,000 compounds, 1% hits;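 active means every valid replicate shows activation above 250% relative to neutral control wells; inactive means the rest, any valid replicate at or below 250%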
HDAC3 inhib – inhibitors of human histone deacetylase 3; O15379; recombinant HDAC3, fluorogenic peptide/trypsin coupled, fluorescence; inhibition, % at 8.3 µM; 320,000 compounds, 0.15% hits; AID 2718; in the data active means inhibition above about 26%, passing the limit was not always enough; inconclusive means no clear call, values can overlap the other calls
pCIP destab – p/CIP protein destabilization | Q05BA5 | F442A p/CIP-EGFP cells, EGFP fluorescence, 16 h | decrease of EGFP signal, % at 10 µM | 290,000 compounds, 0.01% hits | AID 1984;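 active means EGFP signal decrease of at least 30% at 10 µM or well 3 SD below plate mean, unless failing retest; inactive means the rest, including hits failing retest or dose response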
Target sequence (Q05BA5 1-1403): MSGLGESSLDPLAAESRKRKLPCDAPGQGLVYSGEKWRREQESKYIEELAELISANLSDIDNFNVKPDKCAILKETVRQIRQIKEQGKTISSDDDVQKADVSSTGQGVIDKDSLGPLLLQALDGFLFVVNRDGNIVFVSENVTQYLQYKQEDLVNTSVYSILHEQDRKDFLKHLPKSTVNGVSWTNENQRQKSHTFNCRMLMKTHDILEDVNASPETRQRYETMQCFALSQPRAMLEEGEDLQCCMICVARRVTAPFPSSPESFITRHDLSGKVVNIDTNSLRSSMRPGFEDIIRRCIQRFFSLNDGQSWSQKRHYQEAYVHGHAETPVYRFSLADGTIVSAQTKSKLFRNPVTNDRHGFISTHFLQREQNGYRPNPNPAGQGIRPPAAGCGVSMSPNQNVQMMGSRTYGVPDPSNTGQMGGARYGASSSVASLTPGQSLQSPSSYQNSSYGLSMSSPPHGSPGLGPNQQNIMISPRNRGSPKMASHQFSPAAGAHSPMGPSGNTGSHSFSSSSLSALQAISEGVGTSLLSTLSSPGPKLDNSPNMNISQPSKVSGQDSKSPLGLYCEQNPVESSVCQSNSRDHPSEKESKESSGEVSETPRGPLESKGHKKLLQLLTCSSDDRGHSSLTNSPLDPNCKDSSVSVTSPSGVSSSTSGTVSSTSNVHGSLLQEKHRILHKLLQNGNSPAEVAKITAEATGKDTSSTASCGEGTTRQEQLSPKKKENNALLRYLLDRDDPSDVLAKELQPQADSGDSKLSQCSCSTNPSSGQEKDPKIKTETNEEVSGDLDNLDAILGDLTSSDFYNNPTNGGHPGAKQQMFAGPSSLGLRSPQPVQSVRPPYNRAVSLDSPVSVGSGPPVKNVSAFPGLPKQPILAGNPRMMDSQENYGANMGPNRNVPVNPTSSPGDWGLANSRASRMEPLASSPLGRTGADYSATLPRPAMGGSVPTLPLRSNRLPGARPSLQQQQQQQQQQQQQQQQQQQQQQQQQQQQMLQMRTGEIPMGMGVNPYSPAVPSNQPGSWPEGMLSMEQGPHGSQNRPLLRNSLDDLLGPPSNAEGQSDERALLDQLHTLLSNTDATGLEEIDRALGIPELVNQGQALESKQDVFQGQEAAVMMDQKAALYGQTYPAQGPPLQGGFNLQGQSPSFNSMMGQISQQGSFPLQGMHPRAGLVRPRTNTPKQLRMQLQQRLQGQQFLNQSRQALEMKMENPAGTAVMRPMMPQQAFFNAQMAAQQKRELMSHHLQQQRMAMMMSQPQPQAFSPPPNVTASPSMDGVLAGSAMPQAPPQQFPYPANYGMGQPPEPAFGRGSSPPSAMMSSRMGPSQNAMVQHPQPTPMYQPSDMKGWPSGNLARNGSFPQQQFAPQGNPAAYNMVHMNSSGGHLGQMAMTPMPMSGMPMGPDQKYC
PHOSPHO1 inh – blocks human PHOSPHO1 phosphatase activity; Q8TCT1; recombinant PHOSPHO1, absorbance phosphatase assay; inhibition, % at 13.3 µM; 290,000 compounds, 1.1% hits; AID 1565; in the data active means inhibition above about 60%
Hits are given with their value; - = inactive; ? = inconclusive; . = no result shown; + = active, no number.

SMILES | PvdQ acylase | GASC-1 inh | Mot1-301 SUMO | HDAC3 inhib | pCIP destab | PHOSPHO1 inh
CCOc1ccccc1N1CCN(C(=O)CC(C)(C)C)CC1 | - | - | - | - | - | 72.9
COc1cc(NC(=O)CCS(=O)(=O)c2ccc3c(c2)n(C)c(=O)c(=O)n3C)cc(OC)c1 | - | - | - | - | - | -
CCOC(=O)CSc1nnc(Cc2ccc(OC)cc2)n1-c1ccccc1 | - | - | . | - | - | 79
O=[N+]([O-])c1ccc(N2CCCC2)nc1 | 38.7 | - | - | - | - | -
Cc1nc(N)sc1-c1csc(N(C)c2ccc(O)cc2)n1 | - | - | - | - | - | 84.9
CCCOc1ccc(-c2c(=O)n(OCC(=O)OCC)c3ccccc3[n+]2[O-])cc1 | - | - | - | 33.6 | - | -
O=C(CO/N=C/c1cccc([N+](=O)[O-])c1)NC1CCCCC1 | - | - | - | - | - | -
CC(NCC(O)COc1ccccc1)C1COc2ccccc2O1 (centres undefined) | - | - | - | - | - | -
Oc1ccc(N=Nc2ccccc2)o1 | - | - | 312.8 | - | - | -
COC(=O)c1sc(NC(=O)c2cc(-c3ccccc3)nc3ccccc23)c(C#N)c1C | - | - | - | - | - | 96
COc1ccccc1NC(=O)COC(=O)C1C2CC3OC(=O)C1C3C2 (centres undefined) | - | - | - | - | - | -
Nc1nc(NCCCN2CCOCC2)nc(NCc2ccccc2)c1[N+](=O)[O-] | - | - | - | - | - | -
OC(CN1CCOCC1)Cn1c(-c2cccc(Cl)c2)nc2ccccc21 (centres undefined) | 32 | - | - | - | - | -
CCCC(=O)n1nc(-c2ccc(Cl)cc2)nc1SC | - | - | - | 32.0 | - | -
C[C@H](NC(=O)N1CCn2c1nc1ccccc12)C(=O)NCCc1ccccc1 | - | - | - | - | - | -
CCOC(=O)N1CCN(C(=O)CSc2ccc3nnc(-c4ccncc4)n3n2)CC1 | - | - | - | - | - | -
CC(C)C[C@H](NC(=O)[C@@H]1Cc2c([nH]c3ccccc23)C2c3ccccc3C(=O)N21)C(=O)NCC1CCCO1 (some centres undefined) | - | ? | - | - | - | -
Oc1ccc(CN2CCCCC2)nc1-c1ccccc1 | - | - | - | - | - | -
O=C1c2ccccc2C(=O)c2c1oc(C(F)(F)F)c2C(=O)c1ccccc1 | - | - | - | - | - | 106
CCOc1ccccc1N1CCN(C(=O)C(F)(F)F)CC1 | - | - | - | - | - | -
O=S(=O)(Cc1ccc(Cl)cc1)c1ncc(CO)n1Cc1ccccc1 | - | - | + | - | - | -
O=C(c1ccco1)[C@@H]1[C@@H]2C(=O)N(c3ccc(F)cc3)C(=O)[C@@H]2C2c3ccccc3C=CN21 (some centres undefined) | . | - | - | - | - | -
Cc1ccccc1NC(=S)Nn1cnnc1 | - | - | - | . | - | -
Cc1ccc(SC(CC(=O)c2ccc(F)cc2)C(=O)O)cc1 (centres undefined) | - | . | - | - | - | -
COc1cc2c(=O)n(CCC(=O)NCC3CCCO3)c(=O)n(CC(=O)Nc3ccc(F)cc3)c2cc1OC (centres undefined) | - | - | 283.5 | - | - | -
SMILES | PvdQ acylase | GASC-1 inh | Mot1-301 SUMO | HDAC3 inhib | pCIP destab | PHOSPHO1 inh
NC(Cc1ccccc1)C(=O)N1CCCCC1 (centres undefined) | - | - | - | - | - | -
CC(c1ccco1)N(C(=O)c1ccccc1NS(=O)(=O)c1cccc([N+](=O)[O-])c1)c1ccccn1 (centres undefined) | - | - | - | - | - | -
CN1c2ccsc2C(O)=C(C(=S)Nc2ccc(F)c(Cl)c2)S1(=O)=O | - | - | . | - | - | 92.3
CCOC(=O)C1CCN(c2ccc([N+](=O)[O-])cc2)CC1 | 37.0 | - | - | - | - | -
COc1cc(C=CC(=O)OCC=Cc2ccc3c(c2)OCO3)cc(OC)c1OC | - | . | . | . | . | .
O=C(O[C@@H](C(=O)O)[C@@H](OC(=O)c1ccccc1)C(=O)O)c1ccccc1 | - | - | - | - | . | .
CC1=C(C(=O)OC(C)C)C(c2cccs2)C(C(=O)OC(C)C)=C(C)N1 | - | - | - | 29 | - | -
Cc1cccc(C(=O)Nc2ccc(NC(=O)c3ccccc3)cc2)c1 | - | - | - | - | - | -
COc1cc(C(=O)O/N=C2/C=C(C)C(=O)C=C2C)cc(OC)c1OC | - | - | - | 35.0 | - | -
CC(=O)n1nc(-c2ccccc2)nc1NCc1ccc(F)cc1 | - | - | - | 32.1 | - | -
COc1ccccc1NS(=O)(=O)c1ccc2oc(SCC(C)=O)nc2c1 | - | - | - | 42 | - | -
COc1cc(OC)c(C2CC(=O)N3CN(c4ccc(C)cc4)CSC3=C2C#N)cc1OC (centres undefined) | - | - | - | - | - | 96
Cc1ccc(-c2nc(N)s[n+]2-c2ccccc2)cc1 | - | - | - | 62.4 | - | -
CCN(CC)S(=O)(=O)c1ccc2oc(C(=O)N3CCCCCC3)c(C)c2c1 | - | - | - | - | 38.5 | -
COc1ccc(Nc2cc(Cl)nc(N)n2)cc1OC | - | - | - | - | - | -
CCN(CC(=O)Nc1c(F)cccc1F)C(=O)c1ccc(C#N)cc1 | - | - | - | . | - | -
O=C(COc1ccc([N+](=O)[O-])cc1)NC(=O)NC1CCS(=O)(=O)C1 (centres undefined) | - | . | . | . | . | .
OCc1csc(=Nc2ccccc2)n1-c1ccccc1 | - | 57 | - | - | - | -
CC1CC2C(C(O)CC3(C)C2CCC3(O)C(=O)CO)C2(C)C=CC(=O)C=C12 (centres undefined) | - | . | . | . | . | .
Cc1ccccc1Oc1ncnc2sccc12 | - | - | - | - | - | -
COc1ccccc1C(=O)Nc1ccc(C(=O)Nc2ccccc2C(=O)O)cc1 | - | - | - | - | - | -
CCN1C(=S)SC(=O)C1=C1C=C(C)N(Cc2ccco2)C(C)=C1 | - | - | - | - | - | 66
Cc1cc(C)cc(NC(=O)CSc2cc(C(=O)c3nccn3C)c3ccccc3n2)c1 | - | - | - | - | - | -
CC(Oc1ccccc1)C(=O)Nc1ccc(F)c(S(=O)(=O)N2CCOCC2)c1 (centres undefined) | - | . | . | . | . | .
CCCN1CCN(CCCNC(=O)CCCn2nc(C)c3sc4ccccc4c3c2=O)CC1 | - | - | 352.4 | - | - | -
